{
  "source": "PubChem BioAssay (EPA / NIEHS)",
  "note": "The source made the active and inactive calls. How the source made its calls: active means hit-call score of the fitted dose curve at least 0.9, where 1 is the maximum; inactive means score below 0.9.",
  "data": [
    {"read-out": "cysteine-aspartic acid protease (CASP8), CASP8 (gene 841)", "test": "LTEA_HepaRG_CASP8: Life Technologies and Expression Analysis (LTEA) Assay for cysteine-aspartic acid protease (CASP8) using HepaRG (AID 2283480)", "conditions": "mRNA level, 48 h; actives raise or lower the signal", "method": "LTEA_HepaRG is a cell based, multiplexed-readout assay that uses HepaRG, a human liver cell line, with measurements taken at 48 hours after chemical dosing on a 96-well plate.LTEA_HepaRG_CASP8 is one of 102 assay component(s) measured in the LTEA HepaRG cell culture assay. It is a marker of Cell proliferation, survival, death.Data from the assay component LTEA_HepaRG_CASP8 was analyzed into 1 endpoint. This assay endpoint, LTEA_HepaRG_CASP8, was analyzed with bidirectional fitting relative to DMSO as the negative control and baseline of activity. Using a type of inducible reporter, measures of mRNA induction for gain or loss-of-signal activity can be used to understand regulation of transcription factor activity. To generalize the intended target to other relatable targets, this assay endpoint is annotated to the protease intended target family, where the subfamily is cysteine protease.\nA total of 1060 chemcials from the ToxCast library were tested in eight-point concentration-response experiments. Cell culture and cytotoxicity assays were conducted at Thermo Fisher Scientific's Custom Services facility (Madison, WI). A single lot of human HepaRG cells (Thermo Fisher Scientific, Frederick, MD) was used for the cell culture experiments. 96-well format collagen type I coated plates of human HepaRG cells were prepared using established methods. Briefly, cryopreserved HepaRG cells were thawed, plated at a density of approximately 100,000 cells/well in HepaRG Thaw, Plate, and General Purpose media (HPRG770, Thermo Fisher Scientific), and incubated for 48 hours. 0.5% DMSO was selected as vehicle control to balance the requisite need of DMSO in HepaRG cultures to maintain differentiation (for example, baseline metabolism, proportions of hepatocytes vs. cholangiocytes), while enabling further hepatic receptor pathway activation (for example, PXR and CAR) in response to chemical exposure. 48 hours after plating, the culture medium was replaced with HepaRG Serum-Free Incudtion Media. Cells were exposed to each test chemical in duplicate and maintained in CO2 incubators for another 48 hours. Chemical plates were thawed to room temperature and 200x concentrations of treatment groups were prepared. 8-point conentration-reponse curves were made with the highest exposure at 100 uM, followed by half-log dilutions, all in 0.5% DMSO. Each test plate contained variouse controls, induction positive controls (1mM phenobarbital), cytotoxicity positive controls ([…] aflatoxin B1), vehicle controls (0.5% DMSO), and total lysis controls (0.5% DMSO). Cell morphology images were taken using an Essen IncuCyte FLR automated microscope, with six 96-well plates imaged in about 24 minutes. Images were captured and exported and JPEG files. Spent culture media was transfered to black-well plates for the LDH assay, and remaining media was sorted at -80 C for later use. Cells were treated with RLT buffer and frozen until shipped for gene expression analysis. Total RNA was isolated from the cell suspension in 75 uL of Buffer RLT (Qiagen, Germantown, MD 20874) by Quintiles/Expression Analysis (Durham, NC) using a custom isolation procedure. Total RNA from each plate well was transferred to a preamplification plate. Fluidigm's 96.96 Dynamic ArrayTM (Fluidigm, Amsterdam, the Netherlands) technology was used for gene expression analyses by quantitative reverse transcription polymerase chain reaction (qRT-PCR, performed by Quintiles/Expression Analysis, Durham, NC)89. Standard TaqManTM Assays (Applied Biosystems/ThermoFisher Scientific, Foster City, CA) were used to assess the expression of 93 genes selected based on their selectivity and sensitivity to important hepatic receptors known to be modulated by environmental chemicals; importance in human hepatocyte functionality; and hepatotoxicity. […]", "values": [
      {"smiles": "Cc1ccccc1CO[C@@H]1C[C@@]2(C(C)C)CC[C@]1(C)O2", "outcome": "inactive"},
      {"smiles": "O=S(=O)(O)C(F)(F)C(F)(F)C(F)(F)C(F)(F)C(F)(F)C(F)(F)F", "outcome": "inactive"},
      {"smiles": "Oc1ccc(Cl)cc1Cl", "outcome": "inactive"},
      {"smiles": "CCC(=O)O[C@H]1CC[C@H]2[C@@H]3CCC4=CC(=O)CC[C@]4(C)[C@H]3CC[C@]12C", "outcome": "inactive"},
      {"smiles": "Cc1cc(-c2ccc(N)c(C)c2)ccc1N", "outcome": "inactive"},
      {"smiles": "O=NN(c1ccccc1)c1ccccc1", "outcome": "inactive"},
      {"smiles": "CO/C=C(/C(=O)OC)c1ccccc1COc1cccc(C(F)(F)F)n1", "outcome": "inactive"},
      {"smiles": "ClC(Cl)=C(c1ccc(Cl)cc1)c1ccc(Cl)cc1", "outcome": "inactive"},
      {"smiles": "N#Cc1ccc(N(CC(N)=O)CC(F)(F)F)cc1C(F)(F)F", "outcome": "inactive"},
      {"smiles": "COS(=O)(=O)OC", "outcome": "inactive"},
      {"smiles": "O=C(N[C@H]1CN2CCC1CC2)c1cc2ccoc2cn1", "outcome": "inactive"},
      {"smiles": "O=S(=O)(O)C(F)(F)C(F)(F)C(F)(F)C(F)(F)F", "outcome": "inactive"},
      {"smiles": "Nc1ccc(-c2ccc(N)cc2)cc1", "outcome": "inactive"},
      {"smiles": "ClC1=C(Cl)[C@]2(Cl)[C@@H]3[C@@H](Cl)[C@H]4O[C@H]4[C@@H]3C1(Cl)C2(Cl)Cl", "outcome": "inactive"},
      {"smiles": "Cc1cc(O)ccc1Cl", "outcome": "inactive"},
      {"smiles": "CC(C)(c1ccccc1)c1ccc(O)cc1", "outcome": "inactive"},
      {"smiles": "CCNc1nc(NC(C)C)nc(SC)n1", "outcome": "inactive"},
      {"smiles": "CCCCCCCCOC(=O)c1ccccc1C(=O)OCCCCCCCC", "outcome": "inactive"},
      {"smiles": "CC(C)(O)C(=O)Nc1ccc([N+](=O)[O-])c(C(F)(F)F)c1", "AC50": "0.0142 µM (active)"},
      {"smiles": "CN(C)c1nc(=O)n(C2CCCCC2)c(=O)n1C", "outcome": "inactive"},
      {"smiles": "Cc1cccc([N+](=O)[O-])c1", "outcome": "inactive"},
      {"smiles": "Cc1ccccc1[N+](=O)[O-]", "outcome": "inactive"},
      {"smiles": "Cc1ccc(O)c(C)c1", "outcome": "inactive"},
      {"smiles": "CCC(C)c1cc([N+](=O)[O-])cc([N+](=O)[O-])c1O", "note": "(stereo not given)", "AC50": "4 µM (active)"},
      {"smiles": "CCOP(=S)(OCC)SCSC(C)(C)C", "outcome": "inactive"},
      {"smiles": "CC(c1ccc(O)cc1)(c1ccc(O)cc1)c1ccc(O)cc1", "outcome": "inactive"},
      {"smiles": "COc1ccc(O)c(C(C)(C)C)c1", "outcome": "inactive"},
      {"smiles": "CCCN(CCC)N=O", "outcome": "inactive"},
      {"smiles": "O=C(O)C(F)(F)C(F)(F)C(F)(F)C(F)(F)C(F)(F)C(F)(F)C(F)(F)C(F)(F)F", "outcome": "inactive"},
      {"smiles": "c1ccc(-c2ccccc2)cc1", "outcome": "inactive"},
      {"smiles": "CCCCCCOC(=O)c1ccccc1C(=O)OCCCCCC", "outcome": "inactive"},
      {"smiles": "Clc1ccc(C(c2ccccc2Cl)C(Cl)(Cl)Cl)cc1", "note": "(stereo not given)", "outcome": "inactive"},
      {"smiles": "ClC1=C(Cl)[C@]2(Cl)[C@@H]3[C@@H]4C[C@@H]([C@H]5O[C@@H]45)[C@@H]3[C@@]1(Cl)C2(Cl)Cl", "outcome": "inactive"},
      {"smiles": "CCC(C)(c1ccc(O)cc1)c1ccc(O)cc1", "outcome": "inactive"},
      {"smiles": "Oc1c(Cl)c(Cl)c(Cl)c(Cl)c1Cl", "AC50": "6.64 µM (active)"},
      {"smiles": "CC1=C2C[C@H]3[C@@H](CC=C4C[C@@H](O)CC[C@@]43C)[C@@H]2CC[C@]12O[C@@H]1C[C@H](C)CN[C@H]1[C@H]2C", "outcome": "inactive"},
      {"smiles": "CC#Cc1cc(C)nc(Nc2ccccc2)n1", "outcome": "inactive"},
      {"smiles": "c1cc2ccc3cccc4ccc(c1)c2c34", "outcome": "inactive"},
      {"smiles": "Clc1ccc(Cl)cc1", "outcome": "inactive"},
      {"smiles": "CCC(C)(CC)c1cc(NC(=O)c2c(OC)cccc2OC)on1", "outcome": "inactive"}
    ]}
  ]
}
